Among the data in PubChem BioAssay AID1016 (Sanford-Burnham Center for Chemical Genomics, 2008) are activation factor values, retold here.

Molecules are shown by their SMILES. Among all 200,000 compounds or so, about 330 (0.17%) were called active. The entries come from a sample that favours actives as a whole. A number with no mark means an inactive call.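 How the source made its calls: active means activation factor of 2 or more at 20 µM, a signal rise over negative controls twice the positive control's; inactive means the rest.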

The assay relates to alkaline phosphatase, intestinal [Bos taurus]. The assay can be described thus: IAP enzyme activity enhancers – biochemical, bovine IAP, CDP-star luminescence, primary screen (AID 1016). The conditions noted are these: purified bovine IAP, 30 min, at 20 µM, hits give high values, fold of DMSO-control signal, blank-subtracted.
As for `CCOC(=O)C1(Cc2cccc(OC)c2)CCN(C(C)COC)CC1` (stereo unspecified), the activation factor was 1.

For `Cc1ccccc1C1=NC(C(F)(F)F)(C(F)(F)F)c2c(n(-c3ccc(F)cc3)c(=O)[nH]c2=O)N1`, the activation factor was 0.9.

As to `C/C(Cc1ccccc1)=N\NC(=O)CNC(=O)c1cccc(Br)c1`, the activation factor was 0.9.

In the case of `CC(=O)Nc1ccc(NC(=O)CSCc2cnn(-c3ccccc3)c2-n2cccc2)cc1`, the activation factor is 0.6.

For `[O-][n+]1c2c(nn1-c1ccc(Cl)c(Cl)c1)-c1nonc1CC2`, the activation factor was 1.1.

Regarding `COc1ccc(C2SCCN2S(=O)(=O)c2ccccc2)cc1OC` (stereo unspecified), the activation factor is 1.

As for `Fc1ccc(CNCc2ccc(Br)cc2)cc1`, the activation factor was 0.9.

For `CC(C)C[C@H](NC(=O)Nc1cccc(C(F)(F)F)c1)C(=O)O`, the activation factor was 4.4 (active).

With `Cc1nc2sc(C(c3ccco3)N3CCOCC3)c(O)n2n1` (stereo unspecified), the activation factor was 0.9.

On to `Cc1ccc(C(=O)Nc2sc(Cc3ccc4c(c3)OCO4)c(C)c2C(N)=O)cc1`, for which the activation factor is 0.9.

Take `CC(NC(=S)Nc1ccc(OC(F)F)cc1)c1ccc(F)cc1` (stereo unspecified): the activation factor is 0.8.

Take `O=C(CN1C(=O)/C(=C/c2ccccc2F)Sc2ccccc21)NCc1cccnc1`: the activation factor was 1.1.

With `CCn1c(SCC(=O)Nc2ccccc2F)nc2c(c1=O)SC(C)C2` (stereo unspecified), the activation factor is 2 (active).

For `NC(=O)COC(=O)c1cc(S(=O)(=O)N2CCN(c3ccccc3)CC2)ccc1Cl`, the activation factor is 1.1.

Turning to `O=C(O)c1cccc(N=NN2CCCCCC2)c1`, the activation factor was 1.1.

With `CC(C)C(C)(C#N)NC(=O)CSc1nncn1-c1ccccc1` (stereo unspecified), the activation factor is 1.

`CC(C)C1Nc2c(C(=O)O)cccc2C(Nc2ccccc2C(=O)O)C1(C)C` (stereo unspecified): the activation factor is 1.1.

As to `OCCCN1c2ccccc2Nc2nnc(-c3ccccc3)cc21`, the activation factor was 9 (active).

Take `Cc1ccccc1C(OCCN(C)C)C1CCCCC1` (stereo unspecified): the activation factor is 1.1.

As for `CN(C)S(=O)(=O)c1cccc(NC(=O)COC(=O)C2(c3ccccc3F)CCCC2)c1`, the activation factor is 1.1.

Turning to `COc1ccccc1NC(=O)CN1CCN(S(=O)(=O)c2ccc(Br)cc2)CC1`, the activation factor is 1.

`COCCNC(=O)/C(C#N)=C/c1nc(N(C)C)n(-c2ccc(F)cc2)c1Cl`: the activation factor is 1.

`COc1ccc(N2CCN(C(=O)COc3ccc4c(C)cc(=O)oc4c3)CC2)cc1`: the activation factor was 1.1.

`COc1ccc(-n2c(C)cc(C(=O)CN3C(=O)NC4(CCc5ccccc54)C3=O)c2C)cc1` (stereo unspecified): the activation factor is 1.

Turning to `O=C(Oc1ccc2c(c1)CCC2)N1CCOCC1`, the activation factor was 2.4 (active).

`COc1ccc(CCNC(=O)CSc2nnc3ccc(-c4ccncc4)nn23)cc1`: the activation factor is 1.1.
